Source: PubChem BioAssay (NCATS)
Calls of active or inactive are those of the source. How the calls were made is not given here.

tested on: HIV-1 nucleocapsid protein NCp7 (binding to TG oligonucleotide); experiment: HIV Nucleocapsid (AID 346); conditions: HIV-1 NC / fluorescein-TGTGTGTG probe, fluorescence polarization;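 further: potency is for inhibitors that block NC binding and lower polarization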
Summary of the method: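 Inhibition of nucleocapsid binding to single-stranded 5'-TGTGTGTG probe (10 nM) was measured by fluorescence polarization after 1 hr at room temperature with 100 nM protein under high-salt, zinc-containing, reducing conditions.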
Potency means the concentration at half of the fitted maximal effect.

Compound | Potency
O=C(c1cnccn1)N1CCC[C@@]2(CCN(Cc3nccs3)C2)C1 | > 20 µM (inactive)
CC(=O)N1CCC2(CC1)CCN(c1ccccn1)CC2 | > 4 µM (inactive)
COc1ncc2nc(-c3ccc(F)cc3)c(=O)n(CCC#N)c2n1 | > 20 µM (inactive)
O=C(c1cnccn1)N1CCC2(CC1)CCN(C(c1ccccc1)c1ccccc1)CC2 | > 20 µM (inactive)
COCCNc1nc(-c2c(C)noc2C)nc2ccccc12 | > 20 µM (inactive)
Clc1ccccc1-c1nc(Nc2ccncc2)c2ccccc2n1 | > 20 µM (inactive)
O=C(c1ccco1)N1CCC[C@@]2(CCN(Cc3ccccc3)C2)C1 | > 20 µM (inactive)
O=C(c1cccc(F)c1)N1CCC[C@@]2(CCN(c3cccc(-c4ccccc4)c3)C2)C1 | > 20 µM (inactive)
COc1ccccc1-c1nc(N(C)C)c2ccccc2n1 | > 20 µM (inactive)
CS(=O)(=O)N1CCC2(CCCN(c3ncccn3)C2)CC1 | > 20 µM (inactive)
c1cncc(CNc2ncncc2-c2ccc3c(c2)OCO3)c1 | > 20 µM (inactive)
COCCn1c(=O)c(-c2ccc(OC)cc2)nc2cnc(Oc3ccccc3)nc21 | > 20 µM (inactive)
CCNc1ncc2nc(-c3ccc(OC)cc3)c(=O)n(Cc3cccs3)c2n1 | > 20 µM (inactive)
Cc1nc2cnc(Oc3cccc(Cl)c3)nc2n(Cc2ccc(F)cc2)c1=O | > 20 µM (inactive)
O=C(c1cc(C(F)(F)F)cc(C(F)(F)F)c1)N1CCC2(CC1)CCN(c1ccccc1)CC2 | > 20 µM (inactive)
